We go through 31 compounds from PubChem BioAssay (Tox21).

Each structure is given as a SMILES string. Records with an inconclusive call do not appear. A number with no mark means an inactive call. Calls of active or inactive are those of the source. Calls come from the whole dose curve.
% is set by controls: 0 for no effect and ±100 for the full control effect; potency is the fitted concentration of half-maximal effect.

Chain of Acetylcholinesterase (Homo sapiens) (P22303 whole entry, looked up): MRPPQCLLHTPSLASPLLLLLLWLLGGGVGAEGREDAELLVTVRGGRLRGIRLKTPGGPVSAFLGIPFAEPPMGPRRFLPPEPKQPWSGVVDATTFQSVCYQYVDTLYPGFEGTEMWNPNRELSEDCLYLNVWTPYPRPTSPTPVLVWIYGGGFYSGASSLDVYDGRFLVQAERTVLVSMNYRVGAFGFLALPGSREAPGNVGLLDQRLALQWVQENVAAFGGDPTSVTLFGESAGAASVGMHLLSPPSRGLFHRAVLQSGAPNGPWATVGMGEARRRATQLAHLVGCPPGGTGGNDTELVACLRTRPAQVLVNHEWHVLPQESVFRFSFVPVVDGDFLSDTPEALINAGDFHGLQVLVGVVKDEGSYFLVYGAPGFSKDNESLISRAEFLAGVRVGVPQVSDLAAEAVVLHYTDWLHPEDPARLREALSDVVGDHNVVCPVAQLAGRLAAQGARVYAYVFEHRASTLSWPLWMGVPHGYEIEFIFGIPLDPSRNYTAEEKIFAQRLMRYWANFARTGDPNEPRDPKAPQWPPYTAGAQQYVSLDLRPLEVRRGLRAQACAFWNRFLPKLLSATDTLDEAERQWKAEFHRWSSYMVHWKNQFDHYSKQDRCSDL

For the assay, the target named is Acetylcholinesterase (Homo sapiens) (UniProt P22303). Briefly: Acetylcholinesterase (AChE) small molecule antagonists: colormetric cell-based qHTS assay (AID 1347395). Note: nearly all actives have a fitted effect of over 30% in size. As to conditions: SH-SY5Y cells AChE activity, colorimetric (Ellman); series mostly up to 115 µM; activity, negative = inhibition: at the top concentration. A digest of the protocol:
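Endogenous AChE of human neuroblastoma SH-SY5Y cells was measured with an Ellman-type DTNB/acetylthiocholine mix. Compound pretreatment lasted 30 min at 37 C; substrate reaction ran 90 min at 37 C.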
A general note: In qHTS, concentration-response curves come from the screen itself.
`CC(C)(c1ccc(O)c(-c2ccccc2)c1)c1ccc(O)c(-c2ccccc2)c1`: the “activity, negative = inhibition” value is 0.485%.
On the same count and under the same terms, for `Fc1ccc(Oc2ccnc3cc(Cl)cc(Cl)c23)cc1` the value was -2.41%.
Turning to `COc1cc(C=O)cc2c1[C@H](COC(N)=O)[C@]1(OC(C)=O)ON2C[C@H]2[C@@H]1N2C(C)=O`, the “activity, negative = inhibition” value is 0.808%.
For `O=c1ssc(Cl)c1Cl`, the “activity, negative = inhibition” value was 2.84%.
Take `c1cc[c]([Sb]([c]2ccccc2)[c]2ccccc2)cc1`: the “activity, negative = inhibition” value was 3.56%.
Take `C[C@]12CC[C@@H]3c4ccc(OC(=O)N(CCCl)CCCl)cc4CC[C@H]3[C@@H]1CC[C@@H]2O`: the “activity, negative = inhibition” value was -10.7% [at 52.9 µM].
Still for that read-out and setting: the figure for `C=CC(=O)OCCCCOC(=O)C=C` is 1.4%; for `O=[N+]([O-])c1cc(Cl)ccc1Cl` it is 2.07%.
As to `ClCc1ccccc1CCl`, the “activity, negative = inhibition” value is -0.201%.
`NC(=O)CCl`: the “activity, negative = inhibition” value was 0.194%.
The same measure, in the same setting: the figure for `CC1(c2ccc(Oc3ccccc3)cc2)OC(=O)N(Nc2ccccc2)C1=O` (stereo unspecified) is 6.5%; for `COC(=O)N(C(=O)N1COC2(C(=O)OC)Cc3cc(Cl)ccc3C2=N1)c1ccc(OC(F)(F)F)cc1` (stereo unspecified) it is 2.54% [at 52.9 µM].
On to `Cc1c(Cl)c(=O)oc2cc(OP(=O)(OCCCl)OCCCl)ccc12`, for which the Potency is 3.89 µM (active).
Consider `O=C1NCN(c2ccccc2)C12CCN(CC1COc3ccccc3O1)CC2` (stereo unspecified), for which the “activity, negative = inhibition” value was 1.02% [at 52.9 µM].
For the compound `CCC(C)(C)C(=O)OC1=C(c2ccc(Cl)cc2Cl)C(=O)OC12CCCCC2`, the “activity, negative = inhibition” value was -8.01%.
In the case of `C[C@H]1O[C@@H](O[C@H]2[C@@H](O)C[C@H](O[C@H]3[C@@H](O)C[C@H](O[C@H]4CC[C@@]5(C)[C@H](CC[C@@H]6[C@@H]5CC[C@]5(C)[C@@H](C7=CC(=O)OC7)CC[C@]65O)C4)O[C@@H]3C)O[C@@H]2C)C[C@H](O)[C@@H]1O`, the Potency result is “inactive”.
Regarding `CCC(C)c1cc(C(C)(C)C)cc(-n2nc3ccccc3n2)c1O` (stereo unspecified), the “activity, negative = inhibition” value was -3.09% [at 52.9 µM].
The same measure, in the same setting: for `Oc1ccc(C(=C(Cl)Cl)c2ccc(O)cc2)cc1` the value was -0.551%.
The same measure, in the same setting: for `CC(C)OC(=S)S` the value was 3.95%; for `CCCCN(CCCC)C(=S)[S-].CCCCN(CCCC)C(=S)[S-].[Zn+2]`, -8.08%.
On the same count and under the same terms, for `O=C(Nc1ccc2[nH]ccc2c1)c1cc2cc(F)ccc2n1Cc1cccc(F)c1` the value was 6.22%.
Turning to `CCc1ccccc1C`, the “activity, negative = inhibition” value was 0.396%.
Same read-out and setting: for `Nc1ccccc1C(=O)OC/C=C/c1ccccc1` the value was 0.0478%; for `COc1ccc(OC)c(CC(C)N)c1` (stereo unspecified), -1.02%; for `CC(Cl)CN(C)C` (stereo unspecified), 1.51%.
In the case of `CCCCCCCCCCCCCC[P+](CCCCCC)(CCCCCC)CCCCCC` (tested in a mixture with another compound), the “activity, negative = inhibition” value was -6.85%.
On the same count and under the same terms, the figure for `c1ccc2cc3c(cc2c1)-c1cccc2cccc-3c12` is 0.102%.
The same measure, in the same setting: the figure for `CN(C)S(=O)(=O)N(SC(F)(Cl)Cl)c1ccccc1` is 1.68%; for `[CH3][Hg][Cl]` it is -1.02%; for `C=CC(=O)OCC(COC(=O)C=C)(COC(=O)C=C)COC(=O)C=C` it is -1.4%.
On to `COC[C@H](C)N(C(=O)CCl)c1c(C)csc1C`, for which the “activity, negative = inhibition” value is -3.03%.
